Results on 8 molecules are retold here after PubChem BioAssay (NCI).

Holding throughout (test): NCI-60 one-dose screen, 48 h (100 = growth as untreated, 0 = no growth, -100 = all killed)
Holding throughout (conditions): 10 µM unless noted

Experiment [1] has as its system NCI-H23 lung.
Experiment [2] relates to NCI-H226 lung.
Experiment [3] deals with HOP-62 NSCLC.
The subject of experiment [4] is NCI-H460 lung.
Experiment [5] deals with HOP-92 NSCLC.
Experiment [6] has as its system NCI-H522 lung.
Experiment [7] has as its system A549/ATCC NSCLC.
In experiment [8] the test system is 786-0 renal.
Experiment [9] has as its system COLO 205 colon.
For experiment [10], the system named is DU-145 prostate.
Experiment [11] concerns K-562 leukemia.
Experiment [12] deals with MALME-3M melanoma.
Experiment [13] has as its system MDA-MB-231 breast.
For experiment [14], the system named is RXF 393 renal.
In experiment [15] the test system is SF-268 CNS.
In experiment [16] the test system is SF-295 CNS.
Experiment [17] relates to SF-539 CNS.
Experiment [18] concerns UACC-257 melanoma.
Experiment [19] concerns M14 melanoma.

About 83,000 compounds went through this panel and 20% of them were active in at least one assay; those are over-represented in the sample as a whole.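 Plates (96-well) were seeded with cells, treated with compound at one concentration, and incubated for 48 hours before percent growth was determined.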 Values without a mark were called inactive. Activity calls are given as the source filed them. Rule for the calls: active = growth percent below 10; inactive = the rest.

Take `CC1CC(=O)C2=C(C1)Nc1ccc(Br)cc1CC2c1c[nH]c2ccc(Br)cc12` (stereo unspecified): the growth in experiment [1] is 66.8%; in experiment [2] it was 65.5%; in [3] it was 65.2%; in experiment [4], 34.5%; in experiment [5] it was 76.6%; in [6], 18.4%. Further, the growth was 42.3% in experiment [7]; 51.2% in [8]; 66.2% in experiment [9]; 71.6% in [10]; 21.6% in experiment [11]; 59.3% in [12]. Further, the growth in experiment [13] is 68.8%; in experiment [14], 69%; in experiment [15], 67.8%; in experiment [16] it was 4.8% (active); in [17] it was 54.8%; in [18], 67.9%. The growth in [19] was 29%.

For `O=C(Nc1ccc(Cl)c(C(F)(F)F)c1)Nc1ccc2c(ccn2C(=O)c2cccc(F)c2)c1`, the growth is 10.3% in [1]; 36.5% in experiment [2]; 54.5% in experiment [3]; 13.2% in experiment [4]; 5.69% (active) in experiment [5]; 5.03% (active) in experiment [6]. The growth in [7] is 30.6%; in [8], 42.4%; in experiment [9], 25.3%; in experiment [10], 24.5%; in experiment [11] it was 11.4%; in experiment [12] it was 56%. In addition, the growth is 87% in experiment [13]; 28.7% in experiment [14]; 55.4% in experiment [15]; 5.17% (active) in [16]; 66.7% in experiment [17]; 60.6% in experiment [18]. Also, the growth in experiment [19] is 56.2%.

Consider `CC1=C(C)C(=O)C(Nc2ccc(C)cc2)=C(Br)C1=O`, for which the growth in experiment [1] is 87.7%; in [2], 86.5%; in experiment [3], 83.2%; in [4], 102%; in [5], -35.8% (active); in [6], 96.1%. The growth was 100% in [7]; 106% in experiment [8]; 124% in experiment [9]; 106% in experiment [10]; -21.3% (active) in [11]; 112% in [12]. Also, the growth in experiment [13] was 70.1%; in experiment [14], 97.7%; in experiment [15] it was 97.3%; in [16], 98.1%; in experiment [17], 100%; in [18], 93.8%. In addition, the growth in [19] was 106%.

`CS(=O)(=O)c1nccc(-c2c(-c3cccc(OCc4ccc(Cl)c(C(F)(F)F)c4)c3)nc3sccn23)n1`: the growth was 39.4% in experiment [1]; 23.6% in experiment [2]; 32% in experiment [3]; 55.6% in experiment [4]; 73.9% in experiment [5]; 80.1% in experiment [6]. The growth in experiment [7] was 106%; in experiment [8] it was 106%; in experiment [9], 105%; in experiment [10], -25% (active); in experiment [11], 14.2%; in [12], 88.3%. Further, the growth is 84.4% in experiment [13]; 78% in experiment [14]; 104% in [15]; 95% in [16]; 93.3% in experiment [17]; 66.9% in experiment [18]. For the same molecule, the growth in [19] was 72.9%.

Take `CNC(=O)c1cc(-c2ccc(NC(=S)Nc3cccc(C(F)(F)F)c3)cc2)nc2cccnc12`: the growth in [1] was 92.4%; in [2], 95.8%; in [3], 102%; in [4] it was 99.4%; in experiment [5], 85%; in experiment [6], 89.7%. The growth in [7] was 96.9%; in [8], 96.7%; in experiment [9] it was 104%; in experiment [10], 103%; in experiment [11], 90.8%; in experiment [12], 112%. In addition, the growth in experiment [13] is 96.5%; in experiment [14] it was 107%; in experiment [15], 106%; in experiment [16], 93.3%; in experiment [17], 100%; in experiment [18] it was 104%. In addition, in experiment [19], the growth is 99.3%.

On to `O=C1Nc2ccccc2/C1=C/c1ccc(OCC(=O)c2ccccc2)cc1`, for which the growth in experiment [1] is 101%; in [2], 89%; in experiment [3], 99.7%; in experiment [4] it was 102%; in experiment [5], 97.1%; in experiment [6], 104%. Also, the growth is 99.5% in experiment [7]; 107% in experiment [8]; 117% in [9]; 99.5% in experiment [10]; 88.9% in [11]; 98.4% in experiment [12]. Moreover, the growth in [13] is 96.2%; in [14], 101%; in experiment [15], 96.4%; in experiment [16] it was 107%; in experiment [17], 90.6%; in [18], 105%. Further, in experiment [19], the growth is 95.7%.

In the case of `COc1ccc(OC)c(CCn2cncc2-c2c[nH]c3ccc(Cl)cc23)c1`, the growth in [1] was 38.1%; in [2], 59.5%; in experiment [3], 49.5%; in [4] it was 46.1%; in [5] it was 20.8%; in experiment [6] it was 3.34% (active). In addition, the growth in [7] is 33.3%; in experiment [8], 69.7%; in experiment [9], 29.8%; in [10], 60.5%; in experiment [11] it was 15.8%; in [12], 45.9%. Besides, the growth in [13] was 62.6%; in [14], 62.8%; in experiment [15] it was 50.5%; in [16], 28.9%; in experiment [17] it was 71.6%; in experiment [18] it was 23%. For the same molecule, in experiment [19], the growth is 48.4%.

With `O=S1SC(c2ccccc2)=NN1c1cc(F)cc(F)c1` (stereo unspecified), the growth in [1] is 22.9%; in experiment [2], 45.4%; in [3], 48.6%; in experiment [4], 19.6%; in [5], -25.2% (active); in [6], 34.6%. In addition, the growth is 26% in experiment [7]; 34.9% in experiment [8]; 57.2% in [10]; 22.5% in experiment [11]; 75.5% in [12]; 69.4% in [13]. Besides, the growth in experiment [14] was 52.2%; in experiment [15], 54.3%; in [16] it was 52.1%; in experiment [17] it was 60.6%; in [18], 69.3%; in experiment [19], 20.6%.
